Most compounds without a hit are left out; they make up all but 3% or so of the library.
p53ts 39C tox = cytotoxicity in p53ts cells at nonpermissive temperature; AID 902; 130,000 tested, 1.5% active; Potency, µM (top dose mostly 46.1 µM), inactives show at the top dose activity change, negative = cell killing, usual class: cytotoxic; H1299-p53A138V viability at 39C, ATP luminescence, 24 h; note: % is set by controls: 0 for no effect and ±100 for the full control effect; nearly all actives have a fitted effect of over 55% in size
IkB sig inh = inhibitors of IkB signaling in ABC-DLBCL cells. 110,000 tested, 0.04% active. Potency, µM (titrated, usually from 57.1 µM), inactives show at the top dose IkBa stabilization activation. ABC-DLBCL IkBa-CBG/CBR dual luciferase ratio, 4 h; response scale: scaled: untreated 0%, proteasome inhibitor 100%. AID 445; active = well fitted curve in the direction sought with a large enough effect in the signal ratio, not every such curve was filed as active; inconclusive = small, poorly fitted or top-dose-only effect, or a change in a side signal; the % refers to the signal ratio;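 note: the direction sought is a rising ratio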
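Luminescence ratio of IκBα-fused green versus native red beetle luciferase in OCI-Ly3 cells, 4 h post-doxycycline with compound; red signal alone, scaled from basal (0%) to zero light (-100%), flagged nonspecific or cytotoxic effects.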
CRE Fsk mod = CRE-bla signaling modulation under forskolin stimulation | CHO CRE-bla reporter (cAMP response element driving beta-lactamase), forskolin EC10, beta-lactamase ratio | Potency, µM (titrated, usually from 38.2 µM), for inactives: at the highest dose activity change, negative = inhibition, actives largely listed as activators | 71,000 tested, 2.5% active | AID 662; active = well fitted activation curve with a large enough effect in the signal ratio, with a control signal flat, not every such curve was filed as active; inconclusive = small, poorly fitted or top-dose-only effect, or effect the other way, or a change in a side signal; the % refers to the signal ratio; note: % of control where 0% means no effect
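CRE-bla CHO reporter cells treated with compound titration plus EC10 NKH 477 (water-soluble forskolin), incubated 3 h at 37 °C; CCF4 loading 2 h at room temperature, 460/530 nm emission ratio read, AC50 values derived for positive or negative modulators.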
Peg3 imprint = induces erasure of genomic imprints in mouse ES cells | Potency, µM (top dose mostly 60.7 µM), inactives show top-dose activity change, positive = activation, actives largely listed as activators | mouse ES Peg3-LacZ reporter, beta-gal luminescence, 40 h | 110,000 tested, 0.02% active
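Readout: BetaGlo luminescence (5 min, room temp) for LacZ from the normally silent maternal Peg3 allele in female Peg3LacZ-Neo ES cells. Cells 300/well, 40 h, 37C, 5% CO2. Data normalized per plate to negative controls.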
p53ts 32C kill = p53ts cell cytotoxicity, permissive temperature; H1299-p53A138V at 32C, ATP luminescence viability, 24 h; Potency, µM (doses to about 46.1 µM), for the others: at the top dose activity change, negative = cytotoxicity, actives largely listed as cytotoxic; 130,000 tested, 0.93% active; AID 924;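 note: 0% = DMSO and -100% = full killing by reference compound; nearly all actives have a fitted effect of over 55% in size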
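Viability by ATPlite luminescence after 24 h compound treatment (up to 46 uM) at the permissive 32C. Cells are H1299 carrying p53 A138V. Scale runs from DMSO basal to 100 uM tamoxifen as full kill; AC50 from Hill fits.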
The depositor's hits bear a star; u = inconclusive; x = no result shown; [ ] = dose if it differs, or a comment. Unless noted, calls come from the whole dose curve; as a rule, active = well fitted curve in the direction sought with a large enough effect; inconclusive = small, poorly fitted or top-dose-only effect, or another doubt; inactive = no such curve, though single readings can be large; an effect the other way counts as inactive or inconclusive. Potency is the fitted concentration of half-maximal effect.

SMILES	p53ts 39C tox	IkB sig inh	CRE Fsk mod	Peg3 imprint	p53ts 32C kill
Cn1c(=O)n(Cc2ccc(F)cc2)c(=O)c2c1nc1n2CCCN1C1CCCCC1	8%	-1%	10µM*	-4%	3%
O=C(O)c1cc(-c2ccc3c(c2)OCO3)nc2ccccc12	u	12%	-8%	-47%	u
CCCn1c(-c2ccc(OC)cc2)nc2ccccc21	-12%	u	0%	-15%	-24%
CCc1cccc(-n2nnc(-c3nsc(NC(=O)c4cccs4)n3)c2C)c1	10µM*	-1%	x	-20%[10.9 µM]	-19%
COc1ccc(-c2cc(C(=O)NCCc3ccccc3)c3c(-c4ccc(Cl)cc4)[nH]nc3n2)cc1	13µM*	4%	x	-27%[10.9 µM]	13µM*
N#Cc1c(-c2cccs2)cc(-c2cccnc2)nc1N	15%	0%	4µM*	-7%	14%
COc1ccccc1N1CCN(c2ncnc3c2cnn3-c2cc(Cl)ccc2C)CC1	13µM*	u	x	-13%[10.9 µM]	u
COc1cc2c(cc1OC)-c1cc(=Nc3c(C)cc(C)cc3C)n(C)c(=O)n1CC2	-17%	-2%	2.5µM*	-20%	-8%
COc1ccccc1N1CCN(C(=O)Cn2cnc3sc(C)c(S(=O)(=O)N4CCC(C)CC4)c3c2=O)CC1	23%	u	x	6%[10.9 µM]	10%
Cc1ccc(NC2=C/C(=N\S(=O)(=O)c3cccs3)c3ccccc3C2=O)c(C)c1	7.1µM*	x	x	x	3.2µM*
Cc1ccccc1C(=O)Nc1ccc2nc3n(c(=O)c2c1)CCC3	-9%	13%	13µM*	-28%	-8%
Cn1c(C(=O)Nc2ccc3c(c2)OCCO3)cc2c(=O)n(C)c3ccccc3c21	-10%	9%	0.4µM*	-19%	-7%
CC(C)(C)C(=O)NC1CC(=O)N(c2ccc3c(c2)OCCO3)C1 (centres undefined)	-4%	0%	x	u	5%
COCCCNC(=O)CSc1c2c(nc3ccc(Cl)cc13)CCCC2	u	u	x	-8%[10.9 µM]	u
O=C1C(Cl)=C(Nc2ccc(S(=O)(=O)Nc3ccccn3)cc2)C(=O)c2ccccc21	2%[9.22 µM]	6.3µM*	-4%[7.6 µM]	-35%[10.9 µM]	-1%[9.22 µM]
COc1cc(OC)cc(-c2nc3ccccc3c(=O)o2)c1	22%	x	x	x	-5%
COC(=O)c1ccccc1NC(=O)CN(C1CCCCC1)S(C)(=O)=O	12%	-6%	3.2µM*	-9%	0%
CN(CC(=O)Nc1cccc(F)c1)S(=O)(=O)c1ccc2c(c1)n(C)c(=O)c(=O)n2C	-2%	1%	x	15%[10.9 µM]	-6%
OCCNc1nc(Nc2ccccc2)nc2ccccc12	2%	x	x	x	-9%
COc1ccc(CNC(=O)CSc2ncc3c(n2)-c2ccc(Cl)cc2N(Cc2ccc(F)cc2)S3(=O)=O)cc1OC	-11%	u	x	8%[10.9 µM]	0%
COc1ccc(CCC(=O)NCc2nc3cccnc3n2Cc2ccccc2)cc1	-15%	1%	x	-3%[10.9 µM]	0%
O=c1c2ccccc2cnn1-c1nc2ccccc2s1	1µM*	u	u	-24%	0.79µM*
O=C(CN1C(=O)c2ccccc2C1=O)N1CCN(c2ccccn2)CC1	2%	2%	4%	6%	6%
CCOc1ccc(-c2nnc3n2N=C(c2ccc(OC)cc2)CS3)cc1	-3%	x	x	x	16%
CCCN1Cc2cccc(C(=O)Nc3ccc4c(c3)OCCO4)c2C1=O	3%	-4%	13µM*	-24%	-18%
SMILES	p53ts 39C tox	IkB sig inh	CRE Fsk mod	Peg3 imprint	p53ts 32C kill
CCCOc1ccccc1-c1nc2c([nH]1)c(=O)[nH]c(=O)n2C	8%	-4%	13µM*	-17%	-1%
CCCc1nnc(NC(=O)c2nc(S(=O)(=O)Cc3ccc(C)cc3)ncc2Cl)s1	u	-1%	x	-13%[10.9 µM]	u
O=C(Nc1ccc2c(c1)OCO2)c1ccc(Br)s1	u	u	-4%	-46%	13µM*
CC(C)Sc1ncc(Cl)c(C(=O)Nc2nnc(C(C)C)s2)n1	-27%	u	x	-5%[10.9 µM]	6%
O=C(NCc1ccco1)c1cc2cc3ccc(Cl)cc3nc2o1	-15%	-1%	2µM*	-30%	-5%
Clc1ccccc1-c1ccc2ncnc(N3CCNCC3)c2c1	5%	-1%[11.4 µM]	u	10µM*	28%
Cc1cccc(C(=O)Nc2sc3c(c2C(=O)O)CCCC3)c1	13µM*	u	x	-71%[10.9 µM]	u
CCc1ccccc1N1CC(c2nc3ccccc3n2CCOc2ccc(Cl)c(C)c2)CC1=O (centres undefined)	32µM*	u	x	-10%[10.9 µM]	u
N.N.N.N.N.N.N.N.N.N.N.N.N.N.O.O.[Ru].[Ru].[Ru]	-4%	-3%	-4%	x	-13%
N#CCC(=O)Nc1sc2c(c1C(N)=O)CCCC2	11%	8%	13µM*	-7%	13%
O=C(NCCN1CCCCC1)c1ccc(Cn2c(SCc3ccccc3)nc3cccnc32)cc1	10µM*	u	x	-12%[10.9 µM]	13µM*
CC1CCN(S(=O)(=O)c2ccc3c(c2)CCC(=O)N3CC(=O)Nc2cccc(C#N)c2)CC1	-1%	1%	x	-11%[10.9 µM]	9%
CCOc1ccc(C(=O)Nc2cccc(C)n2)cc1	u	30%	4%	x	5µM*
CCn1c(SCC(=O)Nc2ccccc2N2CCCCC2)nc2c1c(=O)n(C)c(=O)n2C	-11%	u	10µM*	-6%	-6%
CCN1CCN(Cc2ccccc2NC(=O)Nc2ccc(C)cc2)CC1	-9%	-2%	11%	-11%	-18%
CCc1c(C)c2cc3c(c(C)c2oc1=O)OCN(CCc1ccc(OC)c(OC)c1)C3	-5%	u	x	-14%[10.9 µM]	-1%
Brc1ccc(-c2cn3cc(Cc4ccccc4)sc3n2)cc1	u	6%	x	-6%[10.9 µM]	-27%
O=C(OCC1OC(OC(=O)c2cc(O)c(O)c(OC(=O)c3cc(O)c(O)c(O)c3)c2)[C@@H](OC(=O)c2cc(O)c(O)c(OC(=O)c3cc(O)c(O)c(O)c3)c2)C(OC(=O)c2cc(O)c(O)c(OC(=O)c3cc(O)c(O)c(O)c3)c2)C1OC(=O)c1cc(O)c(O)c(OC(=O)c2cc(O)c(O)c(O)c2)c1)c1cc(O)c(O)c(OC(=O)c2cc(O)c(O)c(O)c2)c1 (some centres undefined)	6.3µM*	x	x	-83%	10µM*
CCOC(=O)c1c(N)n(-c2ccc(C)c(C)c2)c2nc3ccccc3nc12	10%	-1%	x	-13%[10.9 µM]	-8%
COc1ccc(C2=NOC(C(=O)Nc3ccc(C)cc3)C2)cc1OC (centres undefined)	-10%	0%	u	-12%	-8%
CCC(CC)C(=O)NCCNC(=O)C(CC)CC	27%	-3%	2µM*	-9%	6%
CCN(C(=O)c1ccc2c(c1)N(Cc1cccc(Cl)c1)C(=O)c1ccccc1S2=O)c1ccccc1 (centres undefined)	-21%	9%	x	-21%[10.9 µM]	28%
COC(=O)c1cc2oc(C)cc2n1Cc1cccc(Cl)c1	-26%	-1%	x	7%[10.9 µM]	-4%

Compound activity: PubChem, National Center for Advancing Translational Sciences (NCATS)
